The structures appear in SMILES notation. Values joined by “and” are separate entries in the source; they are usually repeats but may differ in a detail not shown here. Equal entries are not always repeated. The whole screen tested about 16,000 compounds, of which about 5,100 (32%) were called active. Roughly 25% stayed inconclusive and do not appear here. Calls come from the whole dose curve; as a rule, active = well fitted curve in the direction sought with a large enough effect; inconclusive = small, poorly fitted or top-dose-only effect, or effect the other way; inactive = no such curve, though single readings can be large or run the other way. This is one part of the list.

A word on the AC50: it is the concentration at which the activity in the assay is half-maximal.
% is set by controls: 0 for no effect and ±100 for the full control effect.

Sequence of Cytochrome P450 3A4 (Homo sapiens) (P08684 whole entry, looked up): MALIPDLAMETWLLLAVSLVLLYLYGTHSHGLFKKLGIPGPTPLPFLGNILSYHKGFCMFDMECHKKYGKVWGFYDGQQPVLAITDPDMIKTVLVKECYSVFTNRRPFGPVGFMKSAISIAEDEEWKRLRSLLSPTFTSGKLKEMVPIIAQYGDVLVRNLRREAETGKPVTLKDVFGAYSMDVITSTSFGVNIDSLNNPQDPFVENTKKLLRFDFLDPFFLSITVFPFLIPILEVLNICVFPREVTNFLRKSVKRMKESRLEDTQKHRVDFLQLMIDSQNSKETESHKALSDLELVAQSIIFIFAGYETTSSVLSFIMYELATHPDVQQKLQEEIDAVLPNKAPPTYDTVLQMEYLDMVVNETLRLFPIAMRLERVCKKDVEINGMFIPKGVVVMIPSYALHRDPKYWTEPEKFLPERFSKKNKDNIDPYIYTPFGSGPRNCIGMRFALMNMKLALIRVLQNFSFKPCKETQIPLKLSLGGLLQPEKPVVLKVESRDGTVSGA

This test has as its target Cytochrome P450 3A4 (Homo sapiens) (UniProt P08684). In words: Cytochrome panel assay with activity outcomes. Conditions: recombinant CYP, pro-luciferin dealkylation, luminescence, p450-cyp3a4; series mostly up to 57.1 µM.
As for `COc1ccc2[nH]c(=O)c(NC(N)=S)nc2c1`, the AC50 entry is “inactive”.

Consider `CO/N=C(/CNC(=O)c1cccc(Cl)c1)c1ccc(Cl)cc1`, for which the activity, negative = inhibition was -6.99% [at 2.29 µM] (inactive).

`O=C1NCN(c2ccccc2)C12CCN(CCCC(c1ccc(F)cc1)c1ccc(F)cc1)CC2`: the activity, negative = inhibition was -9.23% [at 25.6 µM] (inactive).

`COC(=O)c1cnn(C(=O)c2cc(OC)ccc2Br)c1N`: the AC50 is 28.2 µM (active).

Turning to `CCCC(=O)NNC(=O)Nc1ccccc1`, the activity, negative = inhibition is -11.8% [at 2.29 µM] (inactive).

Regarding `O=C(O)CCNc1ccccc1C(=O)O`, the activity, negative = inhibition is -9.69% [at 11.4 µM] (inactive).

As for `Cc1[nH]nc(N2CCCCCC2)c1[N+](=O)[O-]`, the AC50 result was “inactive”.

On to `CSc1nc(-c2ccccc2)nn1C(=O)c1ccccc1`, for which the AC50 result is “inactive”.

With `Cc1c(Cl)c([N+](=O)[O-])nn1Cc1ccc(C(=O)N/N=C\c2cc(Cl)ccc2O)o1`, the AC50 was 2.24 µM (active).

`CC(=O)N[C@@H]1CONC1=O`: the activity, negative = inhibition was -3.29% [at 11.4 µM] (inactive).

Consider `C[n+]1ccccc1/C=N\O`, for which the AC50 result was “inactive”.

On to `Clc1ccc(-c2csc(N3CCC(c4ccccc4)C3)n2)cc1` (configuration not stated), for which the AC50 entry was “inactive”.

As for `COC(=O)c1cn(NC(=O)c2ccc(F)cc2)c(=O)c2ccccc12`, the activity, negative = inhibition was -2.1% [at 2.29 µM] (inactive).

Turning to `Nc1ccc(S(=O)(=O)Nc2ccc(Cl)nn2)cc1`, the AC50 entry is “inactive”.

In the case of `N[C@@H](Cc1cc(CP(=O)(O)O)cc(-c2ccccc2Cl)c1)C(=O)O`, the AC50 result is “inactive”.

In the case of `c1ccc(-c2ccc(N3CC[C@@]4(CCCNC4)C3)cc2)cc1`, the AC50 entry is “inactive”.

`CCNC(=S)NNC(=O)c1cc(C)on1`: the AC50 result was “inactive”.

As for `COC(=O)c1ccc(C(NC(=O)c2ccco2)[C@]2(C)C[C@H]2C2CCCCC2)cc1` (some centres not stated), the AC50 is 7.94 µM (active).

Regarding `Cc1noc(C)c1C(=O)N1CCC2(CCCN(C(=O)NC(C)C)C2)CC1`, the AC50 entry is “inactive”.

For the compound `O=c1c(-c2cc(F)cc(F)c2)nc2cnc(N3CCNCC3)nc2n1C1CC1`, the AC50 is 25.1 µM (active).

With `CCOc1ccc(-n2ccnc2SCC(=O)Nc2nnc(CC)s2)cc1`, the AC50 is 14.1 µM (active).

Consider `O=C(NCc1ccc2c(c1)OCO2)C1CC(=O)N(C2CCCC2)C1` (configuration not stated), for which the AC50 is 4.47 µM (active).

For `CCCn1nc2cc(C(=O)NCc3ccccc3OC)ccc2c1OCC`, the activity, negative = inhibition was -3.81% [at 2.29 µM] (inactive).

For `COc1ccc(-c2cc(C3CCN(c4ccc(C(C)=O)cc4[N+](=O)[O-])CC3)[nH]n2)cc1`, the AC50 was 4.47 µM (active).

`O=c1c(-c2ccc(F)cc2)nc2cnc(Nc3ccccc3)nc2n1Cc1cccs1`: the AC50 result was “inactive”.

On to `COc1ccc(CCN(C(=O)C(F)(F)F)C(C(=O)NC2CCCC2)c2cccs2)cc1` (configuration not stated), for which the AC50 is 3.55 µM (active).

As to `CN(C)CC[C@H](c1ccc(Cl)cc1)c1ccccn1`, the AC50 entry was “inactive”.

Turning to `O=C(CCCCn1c(=S)[nH]c2ccsc2c1=O)NCc1ccco1`, the AC50 is 7.08 µM (active).

Consider `Cn1c(=S)c2[nH]c(SCCCc3ccccc3)nc2n(C)c1=O`, for which the activity, negative = inhibition is -26.2% [at 11.4 µM] (inactive).

Regarding `NC(=O)NC(=O)[C@H]1CCCC[C@@H]1C(=O)O`, the activity, negative = inhibition was 2.92% [at 11.4 µM] (inactive).

Regarding `c1ccc(-n2ncc3c(NCCCN4CCOCC4)ncnc32)cc1`, the AC50 result was “inactive”.

Regarding `O=C(Nc1ccc(S(=O)(=O)N2CCCCC2)cc1)c1ccc(CN2CCc3ccccc3C2)cc1`, the AC50 entry is “inactive”.

Turning to `CCOC(=O)C1CCCN(C(=O)/C=C/c2cccc([N+](=O)[O-])c2)C1` (configuration not stated), the activity, negative = inhibition was 3.28% [at 2.29 µM] (inactive).

Regarding `FC(F)(F)c1ccccc1-c1cncnc1NCc1cccs1`, the AC50 is 0.251 µM (active).

With `Cc1cnc(CNc2ncnc3ccc(-c4ccc(N(C)C)cc4)cc23)cn1`, the AC50 was 10 µM (active).

With `COC(=O)c1[nH]c2cc(OC)ccc2c1NC(=O)CCN1CCSCC1`, the activity, negative = inhibition was 1.53% [at 2.29 µM] (inactive).

Take `O=C(CSCc1ccccc1Cl)NN1C(=O)c2ccccc2C1=O`: the AC50 is 14.1 µM (active).

As for `COc1cc(CNCc2ccccn2)ccc1OCc1ccc(Cl)cc1Cl`, the AC50 is 0.501 µM (active).

`CCc1cccc2nc3c(c([Si](C)(C)C)c12)Cn1c-3cccc1=O`: the AC50 is 12.6 µM (active).

Consider `CCOC(=O)[C@]1(CC(=O)O)CCCC1=O`, for which the activity, negative = inhibition is -3.51% [at 11.4 µM] (inactive).

As for `Cc1nc2cnc(N(C)C)nc2n(C2CC2)c1=O`, the AC50 entry was “inactive”.

For `COc1ccc(C2=CSC(/N=C/c3ccc(F)cc3)=NN2)cc1`, the activity, negative = inhibition was 0.425% [at 2.29 µM] (inactive).

In the case of `COc1ccc(-c2cc(C(F)F)nc(-n3nc(C)cc3C)n2)cc1`, the AC50 is 10 µM (active).

On to `O=C1CC[C@H](N2C(=O)c3ccccc3C2=O)C(=O)N1`, for which the AC50 entry was “inactive”.

As for `CN(C)c1ccc(-c2nc(Nc3ccncc3)c3ccccc3n2)cc1`, the AC50 was 7.94 µM (active).

In the case of `Cc1cccc(-c2nnc(SCc3ccccc3)o2)c1`, the AC50 result was “inactive”.

With `O=C(c1cccc(F)c1)N1CCC[C@@]2(CCN(c3ccncc3)C2)C1`, the AC50 was 0.316 µM (active).

Regarding `C[C@@H](C(=O)NCc1ccccn1)[C@H]1C[C@]1(C)[C@H](NC(=O)OCc1ccccc1)c1ccccc1`, the AC50 was 5.01 µM (active).

Regarding `CCOC(=O)CCN1C(=O)[C@H]2[C@H]3[C@H](O)[C@H](O)C/C(=N/OC/C=C(\C)CCC=C(C)C)[C@@H]3CC[C@@H]2C1=O`, the activity, negative = inhibition was -25.9% [at 11.4 µM] (inactive).

For the compound `O=C(O)c1ccccc1C(=O)NNc1ccc(Cl)cc1`, the AC50 is 7.94 µM (active).

With `FC(F)(F)c1ccc(N2CCOCC2)c(Nc2nc3ccccc3n3cnnc23)c1`, the AC50 was 22.4 µM (active).

For `CNc1ncnc2ccc(-c3ccccc3CN(C)C)cc12`, the AC50 was 7.94 µM (active).

Regarding `COc1ccc([N+](=O)[O-])cc1COc1ccc2c(-c3ccccc3)cc(=O)oc2c1`, the AC50 entry was “inactive”.

In the case of `Cc1ccc(OC(=O)c2cccc(C(=O)Oc3ccc(C)cc3)n2)cc1`, the activity, negative = inhibition was 6.37% [at 11.4 µM] (inactive).

For `COc1ccccc1CCn1c(=O)c(-c2ccc(F)c(F)c2)nc2cncnc21`, the concentration at half-maximal activity (AC50) was 3.16 µM (active).

Turning to `CCN1CCN(Cc2ccc(NC(=O)Nc3cccs3)cc2)CC1`, the AC50 result was “inactive”.

With `O=c1ccn(-c2cccc(C(F)(F)F)c2)nc1-c1ccn(-c2ccccc2F)n1`, the AC50 was 10 µM (active).

On to `Clc1ccccc1-c1nc(-n2ccnc2)c2ccccc2n1`, for which the AC50 was 0.501 µM (active).

With `CCn1c(SCc2nc3ccccc3[nH]2)nnc1-c1ccc(OC)cc1`, the AC50 is 3.16 µM (active).

`CN(C)c1ncc2nc(-c3cccs3)c(=O)n(CCc3ccccc3)c2n1`: the AC50 result is “inactive”.

As to `CCCc1nnc(SCC(=O)N2CCCCC2)n1CC1CCCO1` (configuration not stated), the AC50 is 15.8 µM (active).

For the compound `CC[N+](CC)(CC)CCOc1cccc(OCC[N+](CC)(CC)CC)c1OCC[N+](CC)(CC)CC`, the AC50 entry is “inactive”.

As to `Cc1cc2nc3[nH]c4c(Cl)cc(Cl)cc4c3nc2cc1C`, the activity, negative = inhibition is -18.7% [at 11.4 µM] (inactive).

`COc1ccc(CNc2nc(-c3c(C)noc3C)nc3ccccc23)c(OC)c1`: the AC50 was 2.51 µM (active).

As to `COc1cc(CNC(=O)CCCC/C=C\C(C)C)ccc1O`, the AC50 was 3.98 µM (active) and 7.94 µM (active).

On to `CCOC(=O)c1c(C)oc2c1c(C=NC1CCS(=O)(=O)C1)c(O)c1ccccc12` (configuration not stated), for which the AC50 result is “inactive”.

For the compound `COC(=O)c1sccc1NC(=O)CSc1ccc(Cl)cc1`, the activity, negative = inhibition is -2.63% [at 2.29 µM] (inactive).

Take `COc1ccc(NC(=O)CSc2nc(C)c3c(c2C#N)CCCC3)cc1`: the AC50 was 17.8 µM (active).

As to `Cc1ccc2nc(N3CCN(S(=O)(=O)c4ccc5c(c4)OCCO5)CC3)c(C#N)cc2c1`, the AC50 is 6.31 µM (active).

Regarding `Cc1ccc(N(C(=O)c2csnn2)C(C(=O)NC(C)(C)C)c2cccs2)cc1` (configuration not stated), the AC50 is 7.08 µM (active).

With `S=C(NCc1ccco1)N1CCN(C(c2ccccc2)c2ccccc2)CC1`, the AC50 is 12.6 µM (active).

`Nc1ncnc2c([C@@H]3O[C@@H](CO)[C@H](O)[C@@H]3O)nsc12`: the activity, negative = inhibition is -0.156% [at 11.4 µM] (inactive).

`COc1ccc(/C=N/NC(=O)c2ccccc2)cc1CN1CCN(c2ccc(F)cc2)CC1`: the AC50 entry is “inactive”.

Consider `COc1ccc(CN(CCN(C)C)c2ccccn2)cc1`, for which the AC50 entry is “inactive”.

For the compound `c1cncc(CNc2nc(-c3ccoc3)nc3ccccc23)c1`, the AC50 is 7.94 µM (active).

`CCOC(=O)CNC(=O)c1cccnc1`: the activity, negative = inhibition is 4.45% [at 11.4 µM] (inactive).

For the compound `Nc1ccc(S(=O)(=O)NC(=O)c2ccccc2)cc1`, the activity, negative = inhibition is -6.82% [at 25.6 µM] (inactive).

Consider `Nc1nnc(C(c2ccccc2)c2ccccc2)s1`, for which the AC50 entry was “inactive”.

For the compound `N#CCCn1c(=O)c(-c2ccc(Cl)cc2)nc2cnc(Oc3cccc(Cl)c3)nc21`, the AC50 entry was “inactive”.

In the case of `Cn1ccnc1SCC(=O)Nc1sccc1C#N`, the AC50 is 14.1 µM (active).

Regarding `NCCCNCCCCNCCCN`, the AC50 result was “inactive”.

`COc1ccc2c(c1)-c1ccccc1S(=O)(=O)N2C(C)=O`: the AC50 entry was “inactive”.

For `O=C(O)CCCSc1nc2ccccc2s1`, the activity, negative = inhibition is -9.94% [at 11.4 µM] (inactive).

On to `NC(=O)CSc1nc2sc(-c3ccccc3)cc2c(=O)n1N`, for which the activity, negative = inhibition was -22% [at 2.29 µM] (inactive).

Take `CC(C)=C[C@H]1[C@@H](COC(=O)c2ccccc2Cl)C1(C)C`: the activity, negative = inhibition was -18.7% [at 11.4 µM] (inactive).

`Cn1ncc(C#N)c1/N=C/N1CCCCCC1`: the AC50 entry was “inactive”.

As for `C[C@@H](C(=O)O)c1ccc(C[C@@H]2CCCC2=O)cc1`, the AC50 result is “inactive”.
